Data on ten molecules can be found in the supplement of paper PMC13380429.

The test system of experiment [1] is Vero E6 infected with SARS-CoV-2. The experiment can be described thus: morphology score (similarity to uninfected cells); higher = more like uninfected cells. Particulars: 24 h.
For experiment [2] the test system is unchanged. The experiment can be described thus: SARS-CoV-2 infection rate relative to infected DMSO; higher = more infection, active = 60 or less. Particulars: 24 h.

In experiment [1], `c1ccc(OCc2ccc(CCCN3CCOCC3)cc2)cc1` [fomocaine] (10 µM) showed a morphology score of -0.0235. The SARS-CoV-2 infection rate in experiment [2] is 106% (inactive).

In turn, `CCOc1ccc(/C=C2\NCCc3cc(OCC)c(OCC)cc32)cc1OCC` [drotaverine] (10 µM) registered a morphology score in experiment [1] of 0.156. Besides, the SARS-CoV-2 infection rate in experiment [2] was 104% (inactive).

As for `N.N.O=C([O-])C[O-].[Pt+2]` [nedaplatin] (10 µM), in experiment [1], the morphology score was found to be 0.0896. Further, the SARS-CoV-2 infection rate in experiment [2] was 102% (inactive).

In experiment [1], `CO[C@H]1C[C@H](O[C@H]2CC[C@@]3(C)[C@H](CC[C@@H]4[C@@H]3CC[C@]3(C)[C@@H](C5=CC(=O)OC5)[C@@H](OC(C)=O)C[C@]43O)C2)O[C@@H](C)[C@@H]1O` [oleandrin] (0.833333 µM) registered a morphology score of -0.173. For the same molecule, the SARS-CoV-2 infection rate in experiment [2] was 118% (inactive).

As to `COc1ccc(/C=C/C(=O)Nc2ccccc2C(=O)O)cc1OC` [tranilast] (10 µM), in experiment [1], the morphology score was determined as 0.0917. In addition, the SARS-CoV-2 infection rate in experiment [2] was 108% (inactive).

As to `O=C(O)CSCC(=O)NC1CCSC1=O` (stereo not given) [erdosteine] (10 µM), the morphology score in experiment [1] is -0.0411. Besides, in experiment [2], the SARS-CoV-2 infection rate was 104% (inactive).

With `CCCCCCCCCCCCCCCC(=O)OC[C@H](COP(=O)([O-])OCC[N+](C)(C)C)OC(=O)CCCCCCCCCCCCCCC` [colfosceril-palmitate] (10 µM), in experiment [1], the morphology score stood at 0.152. In addition, the SARS-CoV-2 infection rate in experiment [2] was 103% (inactive).

Consider `c1cc(Cc2cnc[nH]2)ccn1` [immethridine] (10 µM), for which the morphology score in experiment [1] was 0.158. In addition, the SARS-CoV-2 infection rate in experiment [2] is 109% (inactive).

`O=C(NCc1ccc(F)cc1)N1CCN2C(=O)OC(c3ccccc3)(c3ccccc3)[C@@H]2C1` (racemic) (10 µM) came in with a morphology score in experiment [1] of 0.069. Further, the SARS-CoV-2 infection rate in experiment [2] is 97% (inactive).

Molecule `COc1ncc2cc(C(=O)Nc3cc(C(=O)NCc4cccc(Cl)c4)ccc3Cl)c(=O)[nH]c2n1` (10 µM) had a morphology score in experiment [1] of -0.0693. In experiment [2], the SARS-CoV-2 infection rate was 110% (inactive).
